Shown are actives, neighbours in structure and some others; about 6.7% of the full set was active somewhere.
Autofluor counter: flagged as autofluorescent in microsphere protease counterscreen | compound autofluorescence counterscreen, microsphere flow cytometry; active compounds read high | fluorescence intensity (concentration not given with the values) | 360,000 tested, 3.1% active | AID 624483; in the data active = fluorescence intensity above about 16000; inconclusive = no clear call, values can overlap the other calls
Anthrax LF inh2: Bacillus anthracis LF protease inhibitors, primary screen, biochemical, multiplex microsphere, MLPCN library; multiplex microsphere protease cleavage assay; inhibition, % at 10 µM; 360,000 tested, 0.12% active; AID 588501, 2011; note: plate controls were buffer without enzyme for full effect and enzyme alone for no effect
BoNT-F LC inh: BoNT/F light chain protease inhibitors, primary screen, biochemical, flow cytometry, MLPCN library. Botulinum neurotoxin type F light chain protease (Clostridium botulinum). inhibition, % at 10 µM. AID 588497, 2011. 360,000 tested, 0.22% active. Multiplex microsphere protease cleavage assay; in the data active = inhibition above about 35%, passing the limit was not always enough; inconclusive = no clear call, values can overlap the other calls; note: plate controls were buffer without enzyme for full effect and enzyme alone for no effect
FBA Mtb inh: Mtb FBA enzyme inhibitors, primary screen, biochemical, fluorescence, strain H37Rv; AID 588726, 2011; 360,000 tested, 2.3% active; inhibition, % at 1 µM; Fructose-bisphosphate aldolase (Mycobacterium tuberculosis (strain ATCC 25618 / H37Rv)), …; purified M. tuberculosis FBA, fluorescence read-out; in the data active = inhibition above about 27%;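 note: 0% = vehicle and 100% = reference inhibitor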
Target sequence (P9WQA3 whole entry, looked up): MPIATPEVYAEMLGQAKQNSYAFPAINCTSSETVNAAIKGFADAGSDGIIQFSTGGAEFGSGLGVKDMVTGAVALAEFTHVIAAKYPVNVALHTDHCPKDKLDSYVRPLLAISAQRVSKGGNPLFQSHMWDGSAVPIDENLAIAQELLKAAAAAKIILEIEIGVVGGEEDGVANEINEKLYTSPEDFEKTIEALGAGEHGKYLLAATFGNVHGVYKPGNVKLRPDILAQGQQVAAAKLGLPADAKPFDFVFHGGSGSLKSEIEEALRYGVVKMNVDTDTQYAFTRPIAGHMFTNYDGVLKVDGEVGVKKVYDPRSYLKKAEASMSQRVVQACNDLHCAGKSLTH
BoNT A protease: BoNT/A light chain protease inhibitors, primary screen, biochemical, flow cytometry, MLPCN library; Botulinum neurotoxin type A light chain protease (Clostridium botulinum A str. ATCC 3502); multiplex microsphere protease substrate cleavage; inhibition, % at 10 µM; 360,000 tested, 0.17% active; note: plate controls were buffer without enzyme for full effect and enzyme alone for no effect
GDH-TPI inh: GDH-TPI coupling enzyme inhibitors, primary screen, artefact control for M. tuberculosis FBA inhibitor project, biochemical, absorbance, full deck | GDH-TPI coupled enzyme counterscreen, NADH absorbance | inhibition, % at 4.8 µM | 360,000 tested, 1.2% active; in the data active = inhibition above about 30%;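 note: 0% = DMSO wells and 100% = wells lacking the enzyme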
BoNTA LC inh 1: BoNT/A light chain protease inhibitors, confirmation, biochemical, flow cytometry, cherry pick 1 | shares compounds with BoNT-F LC inh | multiplex microsphere protease assay | inhibition, % at 10 µM | 720 tested, 3% active; in the data active = inhibition above about 32%
BoNT-F LC CP1: BoNT/F light chain protease inhibitors, confirmation, biochemical, flow cytometry, cherry pick 1 | shares compounds with BoNT-F LC inh | multiplex microsphere protease cleavage assay | inhibition, % at 10 µM | 720 tested, under 10 active | AID 602140, 2011; call rule not given here
LF protease CP1: Bacillus anthracis LF protease inhibitors, confirmation, biochemical, multiplex microsphere, cherry pick 1; shares compounds with BoNT-F LC inh; multiplex microsphere protease cleavage assay; inhibition, % at 10 µM; 720 tested, under 10 active; AID 602142, 2011; call rule not given here
Numbers without * were called inactive; ? = inconclusive; nt = no result shown; + = active, no number. Cut-off read from the data, not from the text of the source, unless noted: active = inhibition above about 30%; inconclusive = no clear call, values can overlap the other calls; inactive = below that.

SMILES	Autofluor counter	Anthrax LF inh2	BoNT-F LC inh	FBA Mtb inh	BoNT A protease	GDH-TPI inh	BoNTA LC inh 1	BoNT-F LC CP1	LF protease CP1
CC(C)OC(=O)CC1C(=O)NCCN1C(=S)NC(=O)c1ccccc1 (stereo unspecified)	2567	-2.8	35.3*	-0.3	1.8	3.5	-1.2	-4.5	-4.6
COc1ccc(C(C)=O)cc1COc1nc(C)nc2ccccc12	4387	-5.6	-4.8	0.7	-1.2	-4.0	nt	nt	nt
CCCn1c2ccccc2c2nc3ccccc3nc21	4676	31.2*	-6.4	3.6	57.0*	17.4	12.3	4.0	8.7
Cc1cc2occ(CC(=O)N(C)CC(=O)Nc3ccccc3Br)c2cc1C	nt	nt	nt	-1.6	nt	-4.5	nt	nt	nt
CCc1ccc(-c2cc(C(F)(F)F)n3nc(C(=O)Nc4c(C)nn(Cc5ccccc5C)c4C)cc3n2)s1	19939*	30.5*	18.9	6.3	29.2	9.8	3.2	-4.3	3.5
O=c1c(/C=C(\O)c2ccc(F)cc2)nc2ccccc2n1-c1ccccc1	14800	32.1*	193.7*	-18.8	46.2*	3.4	19.7	6.8	7.9
COc1ccc2c(c1)CC1(CN2C)C(=O)NC(=O)N(CCc2ccccc2)C1=O (stereo unspecified)	5237	-5.6	-11.6	1.5	-0.8	-4.1	nt	nt	nt
CN(CC(=O)Nc1cccc(F)c1)C(=O)c1cccnc1Sc1ccccc1Cl	?	0.6	0.4	3.5	37.8*	11.5	1.8	5.9	4.7
COc1ccc(CC(C)CC(=O)Nc2ccc(OC)cc2)cc1 (stereo unspecified)	3280	11.8	-16.6	3.6	-2.5	6.0	nt	nt	nt
COc1ccc(CN(C(=O)CN2C(=O)C(C)Oc3ccccc32)C2CCCC2)c(OC)c1 (stereo unspecified)	7941	-6.0	-7.1	-0.5	-0.7	7.9	nt	nt	nt
O=C(NCCc1ccccc1)C(=O)NCC(c1ccco1)N1CCOCC1 (stereo unspecified)	4529	5.3	3.7	1.5	-1.1	9.9	nt	nt	nt
O=S(=O)(c1cccc(C(F)(F)F)c1)N1CCC(CO)(CCCc2ccccc2)CC1	3530	49.0*	23.5	0.5	2.1	-6.9	0.3	-4.0	2.0
O=C(Nc1cccc(O)c1)c1c(O)c2ccccc2[nH]c1=O	3666	-4.9	35.6*	0.3	-0.4	4.5	0.6	-4.4	-5.7
CCOC(=O)N1CCC(=NNC(=O)NC2CCCCC2)CC1	4473	-1.6	-4.5	-2.0	-0.5	0.0	nt	nt	nt
NC(=O)COc1ccc(/C=C2\C(=O)ON=C2c2ccccc2)cc1	8185	-2.8	-2.5	-0.8	-4.1	-1.1	nt	nt	nt
O=C(CSc1cccc[n+]1[O-])Nc1cccc(Oc2ccccc2)c1	3999	-4.3	-5.4	0.9	-0.8	-3.7	nt	nt	nt
Cc1ccc(N/C=C2\C(=O)N(c3ccc(F)cc3F)C(c3cccnc3)S2(=O)=O)cc1 (stereo unspecified)	3083	11.3	?	3.3	3.6	66.0*	nt	nt	nt
O=C(Nc1cnn(Cc2ccc(F)cc2)c1)c1cc2nc(-c3ccco3)cc(C(F)(F)F)n2n1	3265	-3.3	3.7	4.2	0.2	1.6	1.3	4.0	-3.6
Cc1ccc(-c2ccc(SCC(=O)NCC3CCCO3)nn2)cc1 (stereo unspecified)	3267	1.8	-8.8	5.0	-0.3	7.3	nt	nt	nt
O=C(CCS(=O)(=O)c1ccc(Cl)cc1)Nc1nc(-c2cccnc2)cs1	4871	4.1	3.5	-2.5	51.4*	5.1	-0.1	-5.5	2.3
O=C(O)c1cn(-c2ccc(F)cc2)c2cc(Cl)c(F)cc2c1=O	3717	1.7	19.9	1.8	0.1	1.4	nt	nt	nt
CCOC(=O)CCCCC(=O)c1[nH]c(=O)[nH]c1CSc1nc(C)cc(=O)[nH]1	6552	3.9	47.3*	-0.5	7.6	10.0	1.2	4.4	-1.9
COC(=O)c1ccc(C2C(C(=O)OCC(C)C)=C(C)N=C3SCCC(=O)N32)cc1 (stereo unspecified)	22462*	-3.2	-1.0	-0.4	0.0	9.6	nt	nt	nt
O=C(Nc1ccccc1)C1CCN(c2nccs2)CC1	?	40.5*	?	0.7	40.0*	-0.4	2.3	-9.2	4.4
CCCCCOc1ccc(C(=O)NC(C(=O)O)C(C)C)cc1 (stereo unspecified)	6207	4.3	38.8*	2.6	?	0.0	0.1	-1.9	-1.7
SMILES	Autofluor counter	Anthrax LF inh2	BoNT-F LC inh	FBA Mtb inh	BoNT A protease	GDH-TPI inh	BoNTA LC inh 1	BoNT-F LC CP1	LF protease CP1
CCCCCNC(=O)c1ccc2c(=O)n(CC3CCCO3)c(=O)[nH]c2c1 (stereo unspecified)	3267	3.1	-8.3	5.7	-0.8	2.2	nt	nt	nt
Cc1ccc(C(=S)N2CCCCCC2)cc1	4034	-0.6	?	0.0	-3.0	-5.2	nt	nt	nt
Cc1noc(C)c1NC(=O)Nc1ccc2c(c1)C(=O)N([C@@H](C)CO)C[C@@H](C)[C@H](CN(C)C(=O)Nc1cccc3ccccc13)OCCCC[C@H](C)O2	3327	0.1	-0.6	9.1	0.1	3.1	nt	nt	nt
CCC(C)c1cc(S(=O)(=O)N2CCOCC2)ccc1OC (stereo unspecified)	3252	1.7	43.7*	1.5	2.0	11.2	-1.2	-3.6	-2.6
CCCCSc1nc(SCC(=O)NCc2ccco2)c2c3c(sc2n1)COC(C)(CC)C3 (stereo unspecified)	9428	-2.8	-1.2	-0.3	0.5	-6.4	nt	nt	nt
CSc1nc(Oc2ccc(F)cc2F)cc(C(F)(F)F)n1	3385	3.1	41.4*	0.7	1.0	10.4	0.4	-7.7	-3.0
Cc1cccc(C)c1OCc1n[nH]c(=S)o1	2660	-7.5	-5.6	-0.2	-0.8	8.2	nt	nt	nt
CCn1cc(CNC(=O)c2c(-c3c(Cl)cccc3Cl)noc2C)c(C)n1	2081	1.7	35.3*	-1.0	4.2	3.7	-0.8	-6.4	-1.8
CCOC(=O)/C(C#N)=C/c1c(N2CCN(Cc3ccc4c(c3)OCO4)CC2)nc2c(C)cccn2c1=O	nt	nt	nt	-2.1	nt	6.9	nt	nt	nt
COc1ccccc1C(=O)Nc1nc2cc3c(cc2s1)OCCO3	5572	-4.5	-6.3	8.9	0.3	3.9	nt	nt	nt
Nc1nc2ccccc2nc1N1CCCC1	11493	0.6	41.5*	-0.8	31.6*	21.2	-0.9	1.4	0.7
Cc1cc2cc(CNC(=O)CC(C)C)ccc2n1C	17533*	33.8*	12.8	1.6	30.9*	15.4	0.5	-6.7	-1.8
Cc1nc(N2CCN(C(c3ccccc3)c3ccccc3)CC2)[nH]c(=O)c1C	3825	3.0	35.0*	0.9	2.6	-10.3	-1.0	0.4	3.1
Cc1ccc(NC(=O)CNC(=O)c2ccc(C(C)(C)C)cc2)cc1S(=O)(=O)N1CCOCC1	3846	-1.4	-7.4	-0.9	0.0	-2.6	nt	nt	nt
Nc1cc(Br)c(N)c(Br)c1	24247*	-1.6	-9.4	4.7	-2.0	-4.1	nt	nt	nt
Cc1cc(C(=O)O)sc1C	7884	2.6	35.6*	4.7	5.8	1.4	-0.8	-2.8	-4.3

Screening results (PubChem BioAssay)
